This passage reports GFP response vs DMSO results from PubChem BioAssay AID2029 (NMMLSC, 2009).

The whole screen tested about 320,000 compounds, of which about 210 (0.066%) were called active.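 Rule for the calls: active = GFP response relative to DMSO above a set limit, near the screen mean plus 3 SD (cut at about 150% in these data); inconclusive = Fewer than 70 cells measured for a yeast strain; inactive = the rest.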 The entries come from a sample that favours actives as a whole.

The assay is described as follows: modulators of CIT2-GFP expression in yeast, primary screen, S. cerevisiae, GFP fusion, multiplex flow cytometry, MLPCN library (AID 2029).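 Note: ratio of well median GFP fluorescence to mean of DMSO wells on the plate.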 The following applies: S. cerevisiae CIT2-GFP strain, 3 h, at 10 µM, hits give high values, 100 means same as DMSO wells.
Regarding `Cc1ccccc1NC(=O)N1CCCC1C(=O)NCc1ccccc1` (centres undefined), the GFP response vs DMSO is 113% (inactive).

As to `COc1ccccc1NC(=O)C[n+]1ccccc1`, the GFP response vs DMSO was 120% (inactive).

`COc1ccc(N2CCN(C(=O)[C@@H](NC(=O)c3cc(OC)cc(OC)c3)C(C)C)CC2)cc1`: the GFP response vs DMSO was 95.1% (inactive).

`COC(=O)COc1ccc2c(=O)c(Oc3ccccc3Br)coc2c1`: the GFP response vs DMSO was 100% (inactive).

As for `C=CCNc1nc(Nc2ccc(Cl)cc2)nc(OC)n1`, the GFP response vs DMSO is 87% (inactive).

For `CC1(C)CC(CNCCC(c2ccc(F)cc2)c2ccco2)CCO1` (centres undefined), the GFP response vs DMSO was 109% (inactive).

Consider `Cc1ccc(CNC(=O)C(=O)c2cn(CC(=O)N3CCCC3)c3ccccc23)cc1`, for which the GFP response vs DMSO was 104% (inactive).

On to `O=C(CC1OC(=O)c2ccccc21)NC1CCCCC1` (centres undefined), for which the GFP response vs DMSO was 109% (inactive).

With `CCN(CC)S(=O)(=O)c1ccc(OC(C)C)c(N)c1`, the GFP response vs DMSO is 94.4% (inactive).

On to `CCc1cccc2c3c([nH]c12)C(CC)(CC(=O)O)OCC3` (centres undefined), for which the GFP response vs DMSO is 83.9% (inactive).

For `CCc1ccc(Oc2coc3cc(O)ccc3c2=O)cc1`, the GFP response vs DMSO was 94.9% (inactive).

On to `COc1ccc(S(=O)(=O)NCCOc2ccccc2)cc1F`, for which the GFP response vs DMSO was 94.3% (inactive).

Take `CCN1/C(=C/c2ccc3ccc(C)cc3[n+]2CC)Sc2ccccc21`: the GFP response vs DMSO was 337% [may fluoresce green] (active).

Consider `C[n+]1ccc(/C=C/c2c[nH]c3ccccc23)cc1`, for which the GFP response vs DMSO was 274% (active).

`COc1ccc(C2(C)ON(c3ccccc3C(F)(F)F)C2=O)cc1` (centres undefined): the GFP response vs DMSO is 97% (inactive).

In the case of `O=C1Nc2cc(Cl)c(Cl)cc2N(O)N1c1cc(Cl)cc(Cl)c1`, the GFP response vs DMSO is 97.6% (inactive).

Take `CO[C@H]1[C@@H]2C=CO[C@@H](O[C@H]3O[C@@H](CO)[C@H](O)[C@@H](O)[C@@H]3O)[C@@H]2[C@@]2(CO)O[C@@H]12`: the GFP response vs DMSO was 109% (inactive).

Turning to `COc1ccc(NC(=O)CCn2ccnc2)c(OC)c1`, the GFP response vs DMSO was 106% (inactive).

As for `O=C(N/N=C1\CCSC1)c1cc(Cl)ccc1O`, the GFP response vs DMSO is 102% (inactive).

Take `CCOCCc1nn2c(=O)cc(CSCC(=O)Nc3cccc(C)c3C)nc2s1`: the GFP response vs DMSO is 96.3% (inactive).

As for `O=S(=O)(c1ccc(Br)cc1)N1CCC(c2nc3ccccc3[nH]2)CC1`, the GFP response vs DMSO is 111% (inactive).

With `CN(C)CCN(C(=O)C1=COCCO1)c1nc2ccc(Cl)cc2s1`, the GFP response vs DMSO is 92.3% (inactive).

Turning to `COC(=O)C[n+]1cccc2ccccc21`, the GFP response vs DMSO is 175% (active).

As to `Cc1ccc2c(=O)oc(N(C)C)nc2c1`, the GFP response vs DMSO is 105% (inactive).

On to `O=C(NCc1nnc(SCC(=O)N2CCCc3ccccc32)o1)c1ccccc1F`, for which the GFP response vs DMSO was 91.6% (inactive).

On to `CC(C)(C)CN1C(=O)C(=O)NC[C@H]1Cc1cccc2ccccc12`, for which the GFP response vs DMSO is 101% (inactive).

As for `O=C(CSc1nnc(Nc2ccccc2F)s1)NC1CCCC1`, the GFP response vs DMSO was 85.1% (inactive).

`NC(=O)c1oc2ccccc2c1NC(=O)CS(=O)(=O)c1ccccc1`: the GFP response vs DMSO was 110% (inactive).

Regarding `OCCN1CCOCCOCCN(CCO)CCN(CCO)CC1`, the GFP response vs DMSO was 90.9% (inactive).

For `Cc1ccc(C)c(Cn2nnc3c(=O)[nH]c(C(=O)Nc4ccc(F)cc4)nc32)c1`, the GFP response vs DMSO was 99.3% (inactive).

With `CC(=O)NC1C(Oc2ccc(C=O)cc2)OC(COC(C)=O)C(OC(C)=O)C1OC(C)=O` (centres undefined), the GFP response vs DMSO was 102% (inactive).

On to `Cc1cccc([C@@H]2[C@@H]3C(=O)N(C)C(=O)[C@@H]3[C@@H]3C(=O)Nc4ccccc4C(=O)N23)c1`, for which the GFP response vs DMSO is 87.5% (inactive).

As for `O=C(N/N=C/c1c[nH]c2ccccc12)c1ccccc1O`, the GFP response vs DMSO is 80.8% (inactive).

In the case of `O=C(NCC(=O)N1CCCCCCC1)c1ccccc1Cl`, the GFP response vs DMSO was 106% (inactive).

On to `COCCCNC(=O)[C@H]1N2C(=O)c3ccccc3C2SC1(C)C` (some centres undefined), for which the GFP response vs DMSO was 112% (inactive).

For `O=C(CSc1ccc(C(F)(F)F)cc1[N+](=O)[O-])NCCOc1ccccc1`, the GFP response vs DMSO was 108% (inactive).

Take `COc1ccc([C@H]2CC(=O)C=C(/C=C/c3ccc(Cl)cc3)C2)cc1`: the GFP response vs DMSO is 104% (inactive).

On to `Nc1ccc(OCC(O)C[n+]2ccc(CCS(=O)(=O)[O-])cc2)cc1` (centres undefined), for which the GFP response vs DMSO was 90% (inactive).

On to `CC1CCN(C(=S)c2cccc([N+](=O)[O-])c2)CC1`, for which the GFP response vs DMSO is 102% (inactive).

For `COc1ccc(/C=C(\C#N)c2c[nH]c3ccccc23)cc1`, the GFP response vs DMSO was 79.6% (inactive).

On to `CC(C)(C)n1nc(Cc2cccc3ccccc23)c(C#N)c1N`, for which the GFP response vs DMSO is 91.2% (inactive).

On to `COc1ccc(NC(=O)CN(Cc2ccccc2)S(C)(=O)=O)cc1OC`, for which the GFP response vs DMSO is 101% (inactive).

Take `CCN(CC(=O)Nc1cc(Cl)ccc1C)C(=O)Cn1c(=O)cnc2ccccc21`: the GFP response vs DMSO is 110% (inactive).

With `O=C(c1cc(COc2c(F)cccc2F)on1)N1CCSCC1`, the GFP response vs DMSO was 99.2% (inactive).

For the compound `CCN(CC)P(=O)(/C(Cl)=C\Nc1c(C)n(C)n(-c2ccccc2)c1=O)N(CC)CC`, the GFP response vs DMSO is 113% (inactive).

As for `Cn1ccc(NC(=O)Nc2ccc(Cl)cc2)n1`, the GFP response vs DMSO was 95.9% (inactive).

For the compound `COc1ccc(-c2cc(=O)oc3cc(OCC(=O)N[C@@H](Cc4c[nH]c5ccccc45)C(=O)O)ccc23)cc1`, the GFP response vs DMSO is 110% (inactive).

Consider `CCn1c(/C=C/c2ccc([N+](=O)[O-])o2)nc2ccccc2c1=O`, for which the GFP response vs DMSO was 210% (active).

`CC1CCC(C(C)C)C(=O)/C1=C\c1ccc(NC(=O)CCC(=O)O)cc1` (centres undefined): the GFP response vs DMSO is 103% (inactive).

Turning to `CCn1c(SCC(=O)Nc2ccccc2F)nc2c(c1=O)SC(C)C2` (centres undefined), the GFP response vs DMSO was 100% (inactive).

In the case of `Cc1c(C2=CCN(S(=O)(=O)c3ccc(Cl)cc3)CC2)c2ccccc2n1C`, the GFP response vs DMSO is 98.5% (inactive).

As to `Cc1cccc(CN2CCC(n3nccc3NC(=O)c3ccccc3C)CC2)n1`, the GFP response vs DMSO was 107% (inactive).

As to `C#CCN(N(C)c1ncc(C(F)(F)F)cc1Cl)S(=O)(=O)c1ccc2ccccc2c1`, the GFP response vs DMSO was 101% (inactive).

`COc1ccccc1C(=O)OCC(=O)Nc1cccc(S(=O)(=O)NC2=NCCCCC2)c1`: the GFP response vs DMSO was 118% (inactive).

`CCN(CC(=O)Nc1c(F)cccc1F)C(=O)CN1c2cccc3cccc(c23)S1(=O)=O`: the GFP response vs DMSO is 104% (inactive).

Consider `CN1CCC(=NNC(=O)CN(c2cccc(Cl)c2)S(C)(=O)=O)CC1`, for which the GFP response vs DMSO is 95.2% (inactive).

On to `O=C(COC(=O)c1ccc(O)cc1O)c1ccc2c(c1)OCCO2`, for which the GFP response vs DMSO is 95.1% (inactive).

`CCCCOc1ccc(C(=O)NCC(=O)OCC(=O)c2c(N)n(C)c(=O)n(C)c2=O)cc1`: the GFP response vs DMSO is 92.4% (inactive).

For `COc1ccc(NC(=O)CN(C)C(=O)c2n[nH]c3ccccc23)cc1`, the GFP response vs DMSO is 101% (inactive).

For the compound `O=C(c1cc2ccccc2o1)N1CCN(Cc2ccccc2)CC1`, the GFP response vs DMSO is 94.7% (inactive).

For `Cc1ccc(S(=O)(=O)NCCCn2ccnc2)cc1C(=O)NC(C)C`, the GFP response vs DMSO was 99.8% (inactive).

`CN1CCN(C(=O)C(=O)c2cn(CC(=O)N3CCCC3)c3ccccc23)CC1`: the GFP response vs DMSO was 103% (inactive).

As for `COc1cc(NS(=O)(=O)c2ccc(N/C=C(\C=O)c3nc4cc(Cl)ccc4o3)cc2)nc(OC)n1`, the GFP response vs DMSO is 103% (inactive).

On to `CN(C)S(=O)(=O)c1cc(C(=O)Nc2ccn(C)n2)c(Cl)cc1Cl`, for which the GFP response vs DMSO is 6000% [may fluoresce green] (active).

As for `CC(C)=CCN1CCN(CCCc2ccccc2)CC1CCO` (centres undefined), the GFP response vs DMSO is 105% (inactive).

In the case of `COc1cc([N+](=O)[O-])cc([N+](=O)[O-])c1NC(=O)N1CCOCC1`, the GFP response vs DMSO was 110% (inactive).

For the compound `CCOc1ccc(NS(=O)(=O)c2ccc(C)c(C(N)=O)c2)cc1`, the GFP response vs DMSO was 94% (inactive).

Take `CCOc1cc(CN2CCCC(CO)(Cc3ccc(F)cc3F)C2)ccc1OC` (centres undefined): the GFP response vs DMSO was 98% (inactive).

On to `CCCCCC1CC(COc2ccccc2)OC1=O` (centres undefined), for which the GFP response vs DMSO was 96.7% (inactive).

In the case of `CN(NS(=O)(=O)c1cccs1)c1ncc(C(F)(F)F)cc1Cl`, the GFP response vs DMSO is 171% [may fluoresce green] (active).

For the compound `Cc1cc2cc3c(N)[nH]nc3nc2cc1C`, the GFP response vs DMSO is 113% (inactive).

On to `Cc1cccc(Nc2nc3c(S(=O)(=O)c4ccccc4)nnn3c3ccccc23)c1C`, for which the GFP response vs DMSO is 632% [may fluoresce green] (active).

Regarding `CCn1c(SCC(=O)Nc2nc(C)cs2)nnc1C(C)NC(=O)c1ccccc1` (centres undefined), the GFP response vs DMSO is 101% (inactive).

With `CCOC(=O)Cn1c(=O)oc2cc(S(=O)(=O)N(C)Cc3ccco3)ccc21`, the GFP response vs DMSO is 96.1% (inactive).
